Source: the supplement of paper PMC10981050
Counter-ions that a name gives are not always drawn.

Tested on: MARIMO
Experiment: cell viability relative to vehicle control; higher = less cytotoxic
Conditions: 10 µM; SRSF2 genotype: SRSF2 P95H/wt
Procedure, shortened: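 CRISPR-edited SRSF2 P95 mutant and isogenic wild-type clones of four leukaemia lines were screened against Selleck bioactive, kinase and epigenetic probe libraries, with identity-inconsistent compounds removed. Compounds were acoustically dispensed into 384-well plates at a single 10 µM dose, with 2000 cells in 50 µL medium per well. After 48 h, supernatant was removed and CellTiter-Glo luminescence was read. Viability was expressed as percent of the on-plate DMSO vehicle control, analysed in Genedata Screener.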

Row | Structure (SMILES) | cell viability
1 | CC1=CC(=O)CC(C)(C)C1=O [Ketoisophorone] | 98.3%
2 | CN1CCc2c(c3ccccc3n2Cc2ccc(C(=O)NO)cc2)C1 [Tubastatin A hydrochloride] | 67%
3 | CCC[C@@H]1C[C@@H](C(=O)N[C@@H]([C@H]2O[C@H](SC)[C@H](O)[C@@H](O)[C@H]2O)[C@@H](C)O)N(C)C1 [Lincomycin hydrochloride (Lincocin)] | 88.7%
4 | COc1cc2c(cc1OC)-c1cc3ccc(OC)c(OC)c3c[n+]1CC2 [Palmatine chloride] | 81%
5 | COc1ccc(C(=O)CC2(O)C(=O)Nc3c(Cl)ccc(Cl)c32)cc1 (centres undefined) | 7.08%
6 | CCNC(=O)Nc1ccc(-c2nc(N3CCOC[C@@H]3C)c3c(n2)C(C)(C)S(=O)(=O)C3)cc1 | 56.9%
7 | C=C[C@]1(C)C[C@@H](OC(=O)CSCCN(CC)CC)[C@]2(C)[C@H](C)CC[C@]3(CCC(=O)[C@H]32)[C@@H](C)[C@@H]1O [Tiamulin] | 75.6%
8 | Oc1ccc(Nc2nc(-c3ccc(Cl)cc3)cs2)cc1 | 38.8%
9 | CCC1=C[C@@H]2CN(C1)Cc1c([nH]c3ccccc13)[C@@](C(=O)OC)(c1cc3c(cc1OC)N(C)[C@H]1[C@@](O)(C(=O)OC)[C@H](OC(C)=O)[C@]4(CC)C=CCN5CC[C@]31[C@@H]54)C2 [Vinorelbine Tartrate] | 7.46%
10 | COc1cc(O)c(C(=O)c2ccccc2)cc1S(=O)(=O)O [Sulisobenzone] | 95.4%

Same assay, conditions: 10 µM; SRSF2 genotype: SRSF2 wt/wt

Row | Structure (SMILES) | cell viability
11 | CCN(Cc1ccncc1)C(=O)C(CO)c1ccccc1 (centres undefined) [Tropicamide] | 103%
12 | CN(C)C1CCN(C(=O)c2ccc(NC(=O)Nc3ccc(-c4nc(N5CCOCC5)nc(N5CCOCC5)n4)cc3)cc2)CC1 | 34.9%
13 | COc1cc2nc(N3CCN(C(=O)c4ccco4)CC3)nc(N)c2cc1OC [Prazosin HCl] | 103%
14 | O=C(c1cccc(Br)c1)N1CCC(N2CCCC2)CC1 | 110%
15 | CC(=O)Oc1ccc2c(c1)Oc1cc(OC(C)=O)ccc1C21OC(=O)c2cc(C(=O)ON3C(=O)CCC3=O)ccc21.CC(=O)Oc1ccc2c(c1)Oc1cc(OC(C)=O)ccc1C21OC(=O)c2ccc(C(=O)ON3C(=O)CCC3=O)cc21 | 77.4%
16 | CC1(C)S[C@@H]2[C@H](NC(=O)Cc3ccccc3)C(=O)N2[C@H]1C(=O)O [Penicillin G Sodium] | 107%
17 | CCOc1cc2ncc(C#N)c(Nc3ccc(F)c(Cl)c3)c2cc1NC(=O)/C=C/CN(C)C [Pelitinib (EKB-569)] | 1.37%
18 | CC(C)=CCC[C@](C)(O[C@@H]1O[C@H](CO)[C@@H](O)[C@H](O)[C@H]1O)[C@H]1CC[C@]2(C)[C@@H]1[C@H](O)C[C@@H]1[C@@]3(C)CC[C@H](O)C(C)(C)[C@@H]3[C@@H](O[C@@H]3O[C@H](CO)[C@@H](O)[C@H](O)[C@H]3O[C@@H]3O[C@@H](C)[C@H](O)[C@@H](O)[C@H]3O)C[C@]12C [Ginsenoside Re] | 105%
19 | C[C@H](CCC(=O)O)[C@H]1CC[C@H]2[C@@H]3[C@@H](O)C[C@@H]4C[C@H](O)CC[C@]4(C)[C@H]3CC[C@]12C [Ursodiol (Actigal Urso)] | 98.9%
20 | CCCCOc1nc(N)c2c(n1)N(Cc1cccc(CN3CCCC3)c1)CC(=O)N2 | 91.3%
21 | CCOC(=O)[C@H](CCc1ccccc1)N[C@@H](C)C(=O)N1Cc2cc(OC)c(OC)cc2C[C@H]1C(=O)O [Moexipril HCl] | 105%
22 | CS(=O)(=O)c1ccc(C2=C(c3ccccc3)C(=O)OC2)cc1 [Rofecoxib (Vioxx)] | 104%
23 | CN(CCOc1ccc(CC2SC(=O)NC2=O)cc1)c1ccccn1 (centres undefined) [Rosiglitazone HCl] | 115%
24 | Cc1cc(NC(=O)Nc2ccc(N(C)C)cc2)c2cc(F)cc(F)c2n1 | 109%
25 | CCN(CCCc1ccccc1)CCCc1ccccc1 [Alverine Citrate] | 83.8%
26 | COc1ccc(C2CC(=O)c3c(O)cc(OC4OC(COC5OC(C)C(O)C(O)C5O)C(O)C(O)C4O)cc3O2)cc1OC (centres undefined) [Methyl-Hesperidin] | 114%
27 | CNC(=O)CN1CCC(Oc2cc3c(Nc4cccc(Cl)c4F)ncnc3cc2OC)CC1 | 100%
28 | CC1OC(OC2C(CO)OC(OCC3OC(OC(=O)C45CCC(C)(C)CC4C4=CCC6C7(C)CCC(OC8OCC(O)C(O)C8O)C(C)(CO)C7CCC6(C)C4(C)CC5)C(O)C(O)C3O)C(O)C2O)C(O)C(O)C1O (centres undefined) [Hederacoside D] | 103%
29 | C=C[C@@H]1C[C@]1(NC(=O)[C@@H]1C[C@@H](Oc2ncc(OC)c3ccc(Cl)cc23)CN1C(=O)[C@@H](NC(=O)OC(C)(C)C)C(C)(C)C)C(=O)NS(=O)(=O)C1CC1 [Asunaprevir] | 109%
30 | C=C(Cc1ccccc1Cl)C(=O)OCC | 100%

Row | Structure (SMILES) | cell viability
31 | O=C(O)C1=C(CSc2nnnn2CS(=O)(=O)O)CS[C@@H]2[C@H](NC(=O)[C@H](O)c3ccccc3)C(=O)N12 [Cefonicid sodium] | 108%
32 | Fc1ccc(Cl)cc1-c1nc(Nc2ccncc2)c2nccnc2n1 | 104%
33 | Cc1cccc(Nc2nc(-c3ccncc3)cs2)c1 | 64.4%
34 | COc1cc([C@H]2OC[C@H]3[C@@H]2CO[C@@H]3c2ccc(O[C@@H]3O[C@H](CO)[C@@H](O)[C@H](O)[C@H]3O)c(OC)c2)ccc1O[C@@H]1O[C@H](CO)[C@@H](O)[C@H](O)[C@H]1O [Pinoresinol diglucoside] | 108%
35 | C1=Cc2ccccc2Nc2ccccc21 [Iminostilbene] | 113%
36 | O=C(O)CSc1nnc(Br)n1-c1ccc(C2CC2)c2ccccc12 [Lesinurad] | 108%
37 | CCCCN(Cc1ccc(C(=O)NO)cc1)C(=O)Nc1ccccc1 [Nexturastat A] | 21%
38 | CC(C)c1cc2c(N3CCN(C4=NCC(C)(C)S4)CC3)ncnc2s1 [MI-3 (Menin-MLL Inhibitor)] | 55%
39 | Clc1ccc(CSC(Cn2ccnc2)c2ccc(Cl)cc2Cl)cc1 (centres undefined) [Sulconazole Nitrate] | 43.2%
40 | CC1=CC(=O)CC(C)(C)C1=O [Ketoisophorone] | 110%
41 | CN1CCc2c(c3ccccc3n2Cc2ccc(C(=O)NO)cc2)C1 [Tubastatin A hydrochloride] | 66.5%
42 | CCC[C@@H]1C[C@@H](C(=O)N[C@@H]([C@H]2O[C@H](SC)[C@H](O)[C@@H](O)[C@H]2O)[C@@H](C)O)N(C)C1 [Lincomycin hydrochloride (Lincocin)] | 95.2%
43 | COc1cc2c(cc1OC)-c1cc3ccc(OC)c(OC)c3c[n+]1CC2 [Palmatine chloride] | 93%
44 | COc1ccc(C(=O)CC2(O)C(=O)Nc3c(Cl)ccc(Cl)c32)cc1 (centres undefined) | 8.57%
45 | CCNC(=O)Nc1ccc(-c2nc(N3CCOC[C@@H]3C)c3c(n2)C(C)(C)S(=O)(=O)C3)cc1 | 51%
46 | C=C[C@]1(C)C[C@@H](OC(=O)CSCCN(CC)CC)[C@]2(C)[C@H](C)CC[C@]3(CCC(=O)[C@H]32)[C@@H](C)[C@@H]1O [Tiamulin] | 92.8%
47 | Oc1ccc(Nc2nc(-c3ccc(Cl)cc3)cs2)cc1 | 36.5%
48 | CCC1=C[C@@H]2CN(C1)Cc1c([nH]c3ccccc13)[C@@](C(=O)OC)(c1cc3c(cc1OC)N(C)[C@H]1[C@@](O)(C(=O)OC)[C@H](OC(C)=O)[C@]4(CC)C=CCN5CC[C@]31[C@@H]54)C2 [Vinorelbine Tartrate] | 7.57%
49 | COc1cc(O)c(C(=O)c2ccccc2)cc1S(=O)(=O)O [Sulisobenzone] | 104%
